# High-throughput results deposited in PubChem by Broad Institute.
# Only some compounds are listed: those with a hit (about 3.1% of all), similar ones and a draw of the others.
# Statin myotox sup – suppressors of simvastatin-induced myotoxicity in C2C12 myotubes; AID 602340; ATP luminescence, 48 h; scaled: DMSO 0, geranylgeraniol control 100; 330,000 compounds, 0.78% hits; rescue of ATP level, % at 7.49 µM;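 active = mean ATP rescue above about 67%, or every replicate alone reaching that limit, limit read from the data, passing the limit was not always enough; inconclusive = no clear call, values can overlap the other calls; inactive = mean under the limit and some replicate under it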;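 note: myotubes were challenged with 10 µM simvastatin during compound exposure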
# Rtt109 HAT inh – inhibitors of Candida albicans Rtt109/Vps75 histone acetyltransferase; Q5AAJ8; purified Rtt109/Vps75, ThioGlo CoA-SH fluorescence, 4 h; inhibition, % at 34.9 µM; 330,000 compounds, 0.16% hits; AID 540336;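 active = inhibition of at least 50% in every replicate; inconclusive = best replicate reaches 50% inhibition but some replicates fall short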
# Target sequence (Q5AAJ8 whole entry, looked up): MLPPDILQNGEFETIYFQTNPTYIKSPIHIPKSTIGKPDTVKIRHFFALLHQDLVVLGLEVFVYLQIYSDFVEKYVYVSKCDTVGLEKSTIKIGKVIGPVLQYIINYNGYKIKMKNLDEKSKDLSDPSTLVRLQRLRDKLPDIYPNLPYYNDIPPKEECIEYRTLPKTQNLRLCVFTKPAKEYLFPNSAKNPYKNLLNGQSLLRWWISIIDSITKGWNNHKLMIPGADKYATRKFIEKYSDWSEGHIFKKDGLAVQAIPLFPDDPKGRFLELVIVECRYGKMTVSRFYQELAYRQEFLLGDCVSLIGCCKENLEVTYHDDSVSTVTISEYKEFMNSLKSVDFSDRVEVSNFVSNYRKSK
# Wnt bcat act – activators of Wnt/beta-catenin signaling; Wnt/beta-catenin reporter cell assay, activator, plate reader; activation, % at 9.35 µM; 300,000 compounds, 1.2% hits; in the data active = activation above about 30%, passing the limit was not always enough; inconclusive = no clear call, values can overlap the other calls;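 note: 0% = neutral control wells and 100% = positive control wells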
# MITF act – activators of MITF-driven TRPM1 promoter activity in SK-MEL-5 cells; 300,000 compounds, 0.75% hits; activation, % at 12.5 µM; SK-MEL-5 TRPM1-promoter luciferase, 24 h; % of positive control, neutral wells = 0;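 active = mean activation of at least 80% with every replicate also reaching 80%; inconclusive = mean reaches 80% but some replicate falls short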;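 note: 0% = neutral control wells and 100% = parthenolide positive control wells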
# esBAF inh – inhibitors of esBAF chromatin remodeling in mouse ES cells; Bmi1-luciferase knock-in reporter, 24 h; 100% = twice the neutral-well signal; reporter increase, % at 12.5 µM; 350,000 compounds, 2% hits; in the data active = activation above about 40%; inconclusive = no clear call, values can overlap the other calls;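 note: 0% = median of the plate's neutral control wells and 100% = double that signal; a rise in the Bmi1 reporter signal indicates esBAF inhibition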
# Numbers without * were called inactive; ? = inconclusive; . = no result given.
SMILES,Statin myotox sup,Rtt109 HAT inh,Wnt bcat act,MITF act,esBAF inh
COc1ccc(NC(=O)Nc2ccc(Br)cn2)cc1,.,4,27,87*,.
COCCN1Cc2cc3cc(C)ccc3nc2SC1=Nc1cccc(OC)c1,-11,10,-2,8,49*
Cc1ccc2nc(Cc3ccc(N)cc3)[nH]c2c1,14,6,39*,16,44*
C[C@H]1CN([C@@H](C)CO)S(=O)(=O)c2ccc(C3=CCCC3)cc2O[C@@H]1CN(C)C(=O)CN(C)C,6,.,.,.,-2
CN(CC(=O)Nc1cccc(F)c1)C(=O)CCCNC(=O)c1ccc(Cl)cc1,1,-9,20,57,54*
Cc1nn2c(N)c(-c3ccccc3)cnc2c1-c1ccccc1,-16,-1,-1,.,50*
O=C1c2cccnc2C(=O)N1CNc1ccc(Cl)cc1,.,1,2,-20,.
CCN1CCN(Cc2c3ccccc3cc3ccccc23)CC1,0,8,49*,20,5
Cc1ccccc1S(=O)(=O)NCC[C@@H]1CC[C@H](NS(=O)(=O)c2ccccc2C)[C@H](CO)O1,-7,.,.,.,-4
C[C@@H]1CN([C@@H](C)CO)S(=O)(=O)c2ccc(Br)cc2O[C@@H]1CN(C)C(=O)C1CCC1,13,.,.,.,.
CC(C)OP(=O)(Nc1cccc2ccccc12)OC(C)C,.,-9,67*,-4,.
C[C@H]1CN([C@@H](C)CO)C(=O)c2cc(C#CC3CCCC3)cnc2O[C@H]1CN(C)C(=O)Nc1ccccc1,39,.,.,.,-1
CN(C(=O)CSc1nc2ccccc2o1)C1CCCCC1,15,-3,57*,?,23
C[C@@H]1CN([C@H](C)CO)C(=O)Cc2cc(NC(=O)Nc3cccc4ccccc34)ccc2O[C@@H]1CN(C)S(=O)(=O)c1cccs1,75*,.,.,.,-2
Cc1cc(-n2c(C)cc(C(=O)CSc3ccccn3)c2C)no1,-2,-3,21,107*,76*
C=CCn1cnc2c(nnn2-c2ccc(C)c(C)c2)c1=O,.,-5,5,110*,.
CCOC(=O)N1N=C(CC)CC1(O)C(F)(F)F (stereo not given),.,-2,34*,-4,.
CNC[C@@H]1OCCCC[C@H](C)Oc2ccc(NC(=O)Nc3c(C)noc3C)cc2C(=O)N([C@H](C)CO)C[C@H]1C,4,.,.,.,1
Cc1nn(-c2ccccc2)c(N)c1Sc1cccc([N+](=O)[O-])c1,7,-2,2,7,5
Cc1cc([N+](=O)[O-])ccc1NC(=O)c1csc(C)c1C,.,-7,22,124*,.
CCC(=O)Nc1cccc(NC(=O)c2cc3ccccc3o2)c1,-4,-1,-3,.,38
CCCc1cc(C(=O)Nc2ccc(C)cc2)no1,5,5,56*,.,73*
N#Cc1cc2cc3c(cc2nc1Cl)OCCO3,6,.,6,.,7
COc1ccc(/C(O)=C2/C(=O)C(=O)N(CCN3CCOCC3)C2c2ccccn2)cc1 (stereo not given),-2,.,?,3,44*
Cc1ccc(S(=O)(=O)Nc2ccc3c(c2)C(=O)N([C@@H](C)CO)C[C@@H](C)[C@H](CN(C)C(=O)Nc2ccc(F)cc2)OCCCC[C@@H](C)O3)cc1,.,.,.,.,3
SMILES,Statin myotox sup,Rtt109 HAT inh,Wnt bcat act,MITF act,esBAF inh
COCC(=O)N(C)C[C@H]1Oc2cc(C#CCC3CCCC3)ccc2S(=O)(=O)N([C@H](C)CO)C[C@@H]1C,6,.,.,.,1
Cc1ccc(SCCNC(=S)Nc2cc(C)ccc2C)cc1,73*,4,.,5,0
CCCNC(=O)Nc1ccc2c(c1)C(=O)N(C)C[C@@H](OC)[C@H](C)CN(Cc1ccncc1)[C@@H](C)CO2,-20,.,.,.,4
CCOC(=O)N1CCN(C(=O)c2ccc3nc(C)sc3c2)CC1,.,-4,.,-7,.
Nc1nc(-c2nc3ccccc3[nH]2)cs1,-5,-1,56*,.,32
CC1CCN(c2nc(CN3CCCCC3)nc3scc(-c4ccccc4)c23)CC1,.,61*,-9,-12,.
Cc1cc(NCCCn2ccnc2)n2ncc(-c3ccc(Cl)cc3)c2n1,-151,14,.,7,-40
CCC(=O)Nc1ccc2nc(C3CC3)n(Cc3ccc(C(C)(C)C)cc3)c(=O)c2c1,-13,2,19,67,3
Cc1cc(C)c2[nH]c(O)c(N=NC3=NC(=O)CS3)c2c1,5,-5,5,17,-2
C[C@@H]1CN([C@@H](C)CO)C(=O)c2cccc(NC(=O)Nc3ccccc3)c2O[C@@H]1CN(C)S(=O)(=O)c1ccccc1,47,.,.,.,10
